Active and inactive are the calls of the source.

Assay [1] can be described thus: compounds binding Alexa647 anti-His antibody – biochemical, small-molecule microarray, 635 nm fluorescence, artefact control for SMM control protein annotation, primary screen (AID 1128).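 Note: score merges feature fluorescence with signal-to-noise for each printed compound spot.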 The conditions noted are these: higher = more signal.
The test system of assay [2] is Human papillomavirus type 1a E7 protein (residues 1-88). In words: HPV1a E7 small-molecule binders, primary screen, biochemical, small-molecule microarray, residues 1-88, 635 nm (AID 1129). The note with it: small-molecule microarray binding, fluorescence 635 nm; higher = more signal.
The target of assay [3] is Focal adhesion kinase 1 (Homo sapiens) (UniProt Q05397). Put plainly: PTK2 protein binding on printed compound slides – biochemical, small-molecule microarray, 635/667 nm fluorescence, BSA, DTT, primary screen (AID 1130).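 Note: composite of spot emission at 667 nm and signal to noise over triplicate slides.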 The note with it: 635 nm fluorescence, higher = more signal.
Chain of Focal adhesion kinase 1 (Homo sapiens) (Q05397 whole entry, looked up): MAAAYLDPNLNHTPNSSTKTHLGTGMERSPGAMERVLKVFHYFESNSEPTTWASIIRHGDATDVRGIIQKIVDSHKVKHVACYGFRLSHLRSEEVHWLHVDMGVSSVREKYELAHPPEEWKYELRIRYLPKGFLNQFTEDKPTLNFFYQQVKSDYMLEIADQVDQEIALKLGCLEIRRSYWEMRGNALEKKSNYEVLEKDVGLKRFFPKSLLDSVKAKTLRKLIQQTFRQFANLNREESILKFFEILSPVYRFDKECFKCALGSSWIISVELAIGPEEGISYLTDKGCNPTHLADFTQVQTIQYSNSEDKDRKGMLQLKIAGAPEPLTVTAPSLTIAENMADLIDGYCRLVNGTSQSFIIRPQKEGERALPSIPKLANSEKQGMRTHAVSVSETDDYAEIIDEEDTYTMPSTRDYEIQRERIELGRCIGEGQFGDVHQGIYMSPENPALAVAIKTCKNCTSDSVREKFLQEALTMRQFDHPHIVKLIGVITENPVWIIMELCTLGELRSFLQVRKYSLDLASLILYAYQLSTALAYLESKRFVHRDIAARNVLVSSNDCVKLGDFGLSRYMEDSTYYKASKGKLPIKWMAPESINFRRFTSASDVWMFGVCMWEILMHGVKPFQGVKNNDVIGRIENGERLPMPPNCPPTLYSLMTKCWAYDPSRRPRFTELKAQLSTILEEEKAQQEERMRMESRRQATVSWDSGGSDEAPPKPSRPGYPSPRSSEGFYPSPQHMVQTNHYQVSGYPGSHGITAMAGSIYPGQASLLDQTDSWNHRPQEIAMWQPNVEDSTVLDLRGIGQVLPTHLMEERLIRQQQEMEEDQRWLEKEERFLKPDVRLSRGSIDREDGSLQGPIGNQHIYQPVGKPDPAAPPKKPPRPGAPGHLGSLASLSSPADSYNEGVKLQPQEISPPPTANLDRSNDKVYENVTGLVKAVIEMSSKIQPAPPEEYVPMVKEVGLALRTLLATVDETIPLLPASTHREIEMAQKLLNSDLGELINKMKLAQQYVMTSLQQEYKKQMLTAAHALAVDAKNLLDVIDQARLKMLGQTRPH
Assay [4] concerns Fibrinogen (Alexa647-labelled). In words: Alexa647-fibrinogen binding to printed small molecules – biochemical, small-molecule microarray, 635/667 nm fluorescence, artefact control for SMM control-protein annotation, profiling panel (AID 1131).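 Note: z-score merges 667 nm fluorescence with per-spot signal-to-noise over triplicate slides.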 The note with it: fibrinogen-A647 binding fluorescence, higher = more signal.
In assay [5] the target is Follistatin (Homo sapiens) (UniProt P19883). In words: FST protein binding to printed compounds – biochemical, small-molecule microarray, 635/667 nm fluorescence, primary screen (AID 1132). The conditions noted are these: 635 nm fluorescence, higher = more signal.
Chain of Follistatin (Homo sapiens) (P19883 whole entry, looked up): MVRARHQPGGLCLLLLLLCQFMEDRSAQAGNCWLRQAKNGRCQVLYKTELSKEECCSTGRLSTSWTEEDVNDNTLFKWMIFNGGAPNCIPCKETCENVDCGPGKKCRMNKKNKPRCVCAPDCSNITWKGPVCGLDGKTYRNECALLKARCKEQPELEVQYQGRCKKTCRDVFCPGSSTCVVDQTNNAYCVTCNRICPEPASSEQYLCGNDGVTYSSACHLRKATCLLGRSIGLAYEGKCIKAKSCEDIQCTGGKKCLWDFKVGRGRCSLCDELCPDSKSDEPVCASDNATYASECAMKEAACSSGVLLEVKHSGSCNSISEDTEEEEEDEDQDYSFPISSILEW
The target in assay [6] is Fibroblast growth factor 2 (Homo sapiens) (UniProt P09038). Put plainly: basic fibroblast growth factor binding to printed compounds – biochemical, small-molecule microarray, 635/667 nm fluorescence, primary screen (AID 1133). The note with it: FGF2, fluorescence 635/667, higher = more signal.
Chain of Fibroblast growth factor 2 (Homo sapiens) (P09038 whole entry, looked up): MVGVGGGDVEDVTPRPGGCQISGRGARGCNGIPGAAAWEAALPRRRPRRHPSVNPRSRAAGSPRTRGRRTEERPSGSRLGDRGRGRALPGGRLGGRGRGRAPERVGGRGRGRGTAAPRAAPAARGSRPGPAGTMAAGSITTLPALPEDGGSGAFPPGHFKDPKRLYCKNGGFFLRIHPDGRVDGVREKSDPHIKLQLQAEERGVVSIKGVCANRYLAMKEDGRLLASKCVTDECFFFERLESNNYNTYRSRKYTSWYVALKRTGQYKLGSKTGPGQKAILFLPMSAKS
Assay [7] is described as follows: JC-1 mitochondrial potential readout, lung cancer cells – cell-based, A549, JC-1 fluorescence, basal, 24 h, 100 nL, profiling panel (AID 1138).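 Note: A549 lung adenocarcinoma cells under basal conditions with no added stimulus; test concentration not given here.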 The note with it: higher = more signal.
The test system of a further assay is Lefty1. Put plainly: Lefty1 protein binding to printed compounds – biochemical, small-molecule microarray, 635/667 nm fluorescence, primary screen (AID 1139). The note with it: fluorescence 635/667, higher = more signal.
For assay [8], the system named is wheat germ agglutinin (Triticum aestivum), Alexa647-labelled. Put plainly: Alexa647-WGA lectin binding to printed small molecules – biochemical, small-molecule microarray, 635/667 nm fluorescence, artefact control for SMM control-protein annotation, profiling panel (AID 1140).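 Note: score merges 667 nm feature emission with signal to noise over triplicate slides.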 The note with it: WGA-A647 binding, 635 nm fluorescence, higher = more signal.
Assay [9] has as its target Luciferin 4-monooxygenase (Photinus pyralis) (UniProt P08659). In words: inhibition of purified Photinus pyralis luciferase – biochemical, luminescence, purified enzyme, 2006 set, primary screen (AID 1141).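 Note: cell-free assay with purified firefly luciferase at 100 ng per well in PBS; test concentration not given here.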 The conditions noted are these: purified firefly luciferase, SteadyGlo luminescence, 30 min; higher = more signal, called active from +8 up or from −8 down.
Assay [10] deals with Wnt5a (protein binding on small-molecule microarray). Put plainly: small molecules binding Wnt5a protein – biophysical, small-molecule microarray, 635/667 nm fluorescence, primary screen (AID 1142).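 Note: fluorescence read at 667 nm with signal to noise per printed feature.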 The note with it: 635 nm fluorescence, higher = more signal.
Assay [11] is described as follows: ATP-based viability of Huh7 replicon cells – cell-based, CellTiter-Glo luminescence, basal, 48 h, cytotoxicity control for HCV replication inhibitor project, primary screen (AID 1143).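 Note: Huh7 hepatoma cells carrying a hepatitis C replication reporter with no stimulus; test concentration not given here.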 The note with it: higher = more signal, called active from +8 up or from −8 down.
Assay [12] in a line: basal CRE-LacZ reporter activity in PC12 – cell-based, unstimulated, primary screen (AID 1145). The note with it: no forskolin, luminescence, 4.5 h, higher = more signal, called active from +8 up or from −8 down.
A short description of assay [13]: forskolin-driven CRE-LacZ activity in PC12 – cell-based, CRE-LacZ reporter, forskolin-stimulated, primary screen (AID 1146).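 Note: PC12 cells with 6xCRE LacZ reporter stimulated by forskolin 10 µM; beta-galactosidase reporter signal reflecting CREB driven transcription.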 The note with it: luminescence, 4.5 h, higher = more signal, called active from +8 up or from −8 down.
Assay [14] concerns the target Streptavidin (Streptomyces avidinii) (UniProt P22629). In words: compounds binding control protein streptavidin – biophysical, small-molecule microarray, 635/667 nm fluorescence, artefact control for SMM compound annotation, primary screen (AID 1147).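 Note: signal reflects streptavidin binding to arrayed compounds as a control protein.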 The note with it: higher = more signal.
Assay [15] can be described thus: probe aInhba binding on compound microarray – biochemical, small-molecule microarray, 635/667 nm fluorescence, primary screen (AID 1148).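 Note: score merges 667nm spot fluorescence with signal-to-noise for antibody binding to printed compounds.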 The note with it: higher = more signal.
Assay [16] addresses Torsin-1A (Homo sapiens) (UniProt O14656). In words: TOR1A wild-type binding on microarray – cell lysate, small-molecule microarray, lysate, 635/667 nm, primary screen (AID 1149). The conditions noted are these: COS7 hTOR1A-WT lysate, 635 nm fluorescence, higher = more signal.
Assay [17] shares this target. In words: torsin A mutant lysate binding on microarrays – cell lysate, small-molecule microarray, COS7 lysate, 635/667 nm fluorescence, primary screen (AID 1150).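 Note: score pools 667 nm emission and signal to noise measuring lysate protein binding.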 The note with it: COS7 hTOR1A mutant lysate, 635 nm fluorescence, higher = more signal.
The subject of assay [18] is Sonic hedgehog protein (Shh). In words: Sonic hedgehog microarray binding compounds – biochemical, small-molecule microarray, 635/667 nm fluorescence, primary screen (AID 1151).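 Note: Shh protein binding to compounds spotted on small-molecule microarray slides; score combines spot fluorescence intensity with signal-to-noise across triplicate slides.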 The note with it: 635 nm fluorescence, higher = more signal.

Chain of Streptavidin (Streptomyces avidinii) (P22629 whole entry, looked up): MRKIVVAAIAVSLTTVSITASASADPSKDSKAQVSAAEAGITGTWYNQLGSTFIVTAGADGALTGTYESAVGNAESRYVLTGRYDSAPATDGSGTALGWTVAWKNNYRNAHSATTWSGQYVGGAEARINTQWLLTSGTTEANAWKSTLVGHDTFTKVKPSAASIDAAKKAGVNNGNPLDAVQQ
Chain of Luciferin 4-monooxygenase (Photinus pyralis) (P08659 whole entry, looked up): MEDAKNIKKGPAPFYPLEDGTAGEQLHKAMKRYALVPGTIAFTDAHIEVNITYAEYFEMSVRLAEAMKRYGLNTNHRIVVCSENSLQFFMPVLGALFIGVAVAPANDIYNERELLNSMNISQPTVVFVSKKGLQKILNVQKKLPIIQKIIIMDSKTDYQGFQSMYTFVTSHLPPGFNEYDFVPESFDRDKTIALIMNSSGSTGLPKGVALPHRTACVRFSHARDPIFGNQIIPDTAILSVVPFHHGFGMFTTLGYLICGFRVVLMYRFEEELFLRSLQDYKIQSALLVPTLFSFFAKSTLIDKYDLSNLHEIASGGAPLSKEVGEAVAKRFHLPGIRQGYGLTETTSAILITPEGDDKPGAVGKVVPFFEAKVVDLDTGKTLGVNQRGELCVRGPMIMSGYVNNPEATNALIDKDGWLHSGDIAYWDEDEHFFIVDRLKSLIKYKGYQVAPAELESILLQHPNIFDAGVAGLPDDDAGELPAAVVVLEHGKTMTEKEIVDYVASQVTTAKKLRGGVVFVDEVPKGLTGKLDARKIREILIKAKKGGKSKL
Chain of Torsin-1A (Homo sapiens) (O14656 whole entry, looked up): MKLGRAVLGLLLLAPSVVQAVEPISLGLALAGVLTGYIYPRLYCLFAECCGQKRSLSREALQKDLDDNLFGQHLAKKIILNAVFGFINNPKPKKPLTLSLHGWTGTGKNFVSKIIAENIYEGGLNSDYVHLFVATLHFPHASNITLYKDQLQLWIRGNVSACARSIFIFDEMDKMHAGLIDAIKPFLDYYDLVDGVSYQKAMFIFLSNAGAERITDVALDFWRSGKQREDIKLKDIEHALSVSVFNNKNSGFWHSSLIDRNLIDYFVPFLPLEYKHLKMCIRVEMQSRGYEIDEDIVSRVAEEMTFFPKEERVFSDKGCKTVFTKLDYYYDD

On to `CO[C@H]1COC(=O)[C@H](C)COC(=O)[C@H](Cc2ccccc2)NC(=O)CC=C[C@H]1C`, for which the composite z-score in assay [1] was -0.384; in assay [2], -1.55; in [3], 0.195; in [4] it was -1.04; in [5], 1.42; in assay [6] it was 0.807. Besides, the composite z-score was 1.16 in the assay with Lefty1; -1.5 in assay [8]; 0.265 in assay [10]; -0.0705 in [14]; 0.286 in [15]; 0.715 with Torsin-1A (Homo sapiens) [16]. Besides, the figures for the composite z-score (in the assay with Torsin-1A (Homo sapiens) [17]; in assay [18]) were -0.121 and 1.61, respectively. In addition, the z-score in assay [7] is 1.71; in assay [9] it was -1.14 (inactive); in [11] it was -0.441 (inactive); in assay [12], 0.707 (inactive); in assay [13], -0.872 (inactive).
Take `C[C@H]1COC(=O)[C@@H]2CCCN2C(=O)[C@@H](C)COC(=O)[C@@H]2CCCN2C1=O`: the composite z-score in assay [1] was -0.451; in assay [2] it was -0.367; in assay [3], 0.213; in assay [4] it was -0.135; in assay [5], 0.0429; in [6] it was 0.1. For the same molecule, the composite z-score was 0.308 in the assay with Lefty1; -0.468 in [8]; 0.0246 in assay [10]; -0.269 in assay [14]; 0.0086 in [15]; -0.213 in the assay with Torsin-1A (Homo sapiens) [16]. Moreover, the results for the composite z-score (with Torsin-1A (Homo sapiens) [17]; in assay [18]) were 0.25 and 0.355, respectively. Besides, the z-score is 1.05 in [7]; -0.515 (inactive) in assay [9]; -0.0001 (inactive) in [11]; 0.613 (inactive) in [12]; -0.881 (inactive) in assay [13].
For the molecule `C=CC[C@@]1(C(=O)N2CCOCC2)N=C(c2ccc(OCCCO)cc2)O[C@@H]1c1ccccc1`, the composite z-score is 0.805 in assay [1]; 1.19 in assay [2]; 1.57 in [3]; -0.0135 in assay [4]; -0.338 in assay [5]; -0.355 in assay [6]. Further, the composite z-score was -1.02 with Lefty1; 0.868 in assay [8]; -0.0454 in assay [10]; -0.0392 in assay [14]; -0.151 in [15]; 0.0827 with Torsin-1A (Homo sapiens) [16]. Further, the results for the composite z-score (with Torsin-1A (Homo sapiens) [17]; in assay [18]) were 1.2 and -0.571, respectively. Also, the z-score in assay [7] is 1.89; in [9], -0.871 (inactive); in [11] it was -1.33 (inactive); in assay [12] it was 0.437 (inactive); in assay [13], -0.354 (inactive).
As to `O=C(NCC(O)CO)[C@]1(Cc2ccccc2)N=C(c2ccc(OCCCO)cc2)O[C@@H]1c1ccccc1` (stereo not given in full), the composite z-score is 0.713 in [1]; 0.98 in assay [2]; 0.774 in assay [3]; 0.601 in assay [4]; 0.585 in assay [5]; -0.836 in assay [6]. Further, the composite z-score was -1.42 in the assay on Lefty1; 1.27 in assay [8]; 0.454 in assay [10]; 1.38 in assay [14]; 0.633 in assay [15]; 0.379 with Torsin-1A (Homo sapiens) [16]. The results for the composite z-score (in the assay with Torsin-1A (Homo sapiens) [17]; in [18]) were 1.81 and -0.617, respectively. Besides, the z-score was 0.571 in assay [7]; -1.37 (inactive) in assay [9]; -3.91 (inactive) in assay [11]; 0.171 (inactive) in assay [12]; -1.08 (inactive) in assay [13].
On to `COc1cc([C@@H]2N[C@H](C(=O)O)Cc3c2[nH]c2ccccc32)cc(OC)c1OC`, for which the composite z-score in assay [1] was 0.386; in assay [2], 0.431; in [3] it was 0.161; in [4], 0.514; in assay [5], 0.275; in assay [6], 0.254. Also, the composite z-score in the assay with Lefty1 was 0.531; in assay [8], 0.373; in [10], 0.102; in assay [14] it was 0.0855; in [15], -0.0102; with Torsin-1A (Homo sapiens) [16], 0.257. For the same molecule, the figures for the composite z-score (with Torsin-1A (Homo sapiens) [17]; in [18]) were 0.285 and 0.342, respectively. Further, the z-score is 0.559 in assay [7]; -0.538 (inactive) in assay [9]; -1.81 (inactive) in assay [11]; 0.108 (inactive) in assay [12]; -1.69 (inactive) in [13].
